# Laboratory results from the supplement of paper PMC3334620.
# In all, about 33,000 sequences were measured (“E-score (-0.5 to 0.5)”: median about -0.053, highest 2% from about 0.37 on). Shown is part of a subset that was picked to be rich in the highest values.
# Target: Hap1 (UniProt P0CE41)
# Experiment: PBM E-score (8-mer binding enrichment) (E-score (-0.5 to 0.5)); higher = stronger / more preferred TF binding
# Conditions: protein concentration: 200 nM; construct: GST-DNA-binding domain
# Procedure: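 Universal 'all 10-mer' protein binding microarrays (Agilent AMADID 015681) probed with GST-tagged S. cerevisiae TFs (full-length or DBD) made by in vitro transcription/translation (PURExpress), about 100-200 nM. Bound TF was detected with fluorescent anti-GST. Each ungapped 8-mer (which stands for itself and its reverse complement) is scored by the PBM enrichment score (E-score), a modified Wilcoxon-Mann-Whitney statistic from -0.5 to +0.5, computed with the Universal PBM Analysis Suite. Scale: above 0.35 generally sequence-specific binding.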
# Sequence of UniProt P0CE41 (P0CE41 whole entry): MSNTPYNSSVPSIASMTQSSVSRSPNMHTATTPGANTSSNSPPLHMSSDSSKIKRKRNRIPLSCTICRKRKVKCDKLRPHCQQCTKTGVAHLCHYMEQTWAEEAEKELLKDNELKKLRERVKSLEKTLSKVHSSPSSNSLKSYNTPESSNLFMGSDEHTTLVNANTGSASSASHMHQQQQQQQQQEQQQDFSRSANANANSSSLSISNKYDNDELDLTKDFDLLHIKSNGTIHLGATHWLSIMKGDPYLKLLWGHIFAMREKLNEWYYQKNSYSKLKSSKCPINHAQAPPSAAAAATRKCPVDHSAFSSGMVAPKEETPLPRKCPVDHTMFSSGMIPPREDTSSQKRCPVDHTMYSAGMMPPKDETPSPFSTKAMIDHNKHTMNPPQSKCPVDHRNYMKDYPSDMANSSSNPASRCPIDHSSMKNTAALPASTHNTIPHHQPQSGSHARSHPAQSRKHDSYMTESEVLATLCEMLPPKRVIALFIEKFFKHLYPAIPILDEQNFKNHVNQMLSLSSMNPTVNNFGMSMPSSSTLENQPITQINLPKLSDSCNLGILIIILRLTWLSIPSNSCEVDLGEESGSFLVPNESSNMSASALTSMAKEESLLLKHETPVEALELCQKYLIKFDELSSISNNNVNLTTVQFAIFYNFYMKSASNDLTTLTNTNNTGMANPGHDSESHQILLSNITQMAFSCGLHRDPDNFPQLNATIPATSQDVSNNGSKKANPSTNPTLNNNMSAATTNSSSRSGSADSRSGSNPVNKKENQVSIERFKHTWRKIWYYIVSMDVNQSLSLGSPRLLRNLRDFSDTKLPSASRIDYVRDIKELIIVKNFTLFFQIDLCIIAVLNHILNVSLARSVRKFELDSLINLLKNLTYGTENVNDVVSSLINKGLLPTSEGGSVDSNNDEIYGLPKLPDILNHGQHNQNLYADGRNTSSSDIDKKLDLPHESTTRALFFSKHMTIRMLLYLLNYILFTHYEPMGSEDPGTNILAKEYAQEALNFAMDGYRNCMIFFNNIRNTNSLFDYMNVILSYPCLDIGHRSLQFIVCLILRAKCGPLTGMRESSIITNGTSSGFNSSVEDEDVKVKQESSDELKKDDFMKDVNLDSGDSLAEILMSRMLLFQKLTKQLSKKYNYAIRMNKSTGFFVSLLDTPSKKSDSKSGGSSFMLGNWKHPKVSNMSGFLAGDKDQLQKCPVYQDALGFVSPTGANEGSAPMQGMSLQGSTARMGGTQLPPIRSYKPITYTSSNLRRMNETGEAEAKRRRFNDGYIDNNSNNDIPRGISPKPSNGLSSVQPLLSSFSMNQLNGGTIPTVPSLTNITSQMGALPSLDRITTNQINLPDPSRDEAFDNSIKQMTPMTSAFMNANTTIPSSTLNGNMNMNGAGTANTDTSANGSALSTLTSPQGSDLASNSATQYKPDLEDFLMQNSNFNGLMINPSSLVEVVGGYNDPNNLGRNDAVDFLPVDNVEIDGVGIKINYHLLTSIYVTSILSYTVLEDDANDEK
row,Sequence,PBM E-score
1,CGGTAATA,0.408
2,AACTCAGG,-0.116
3,ATCCGGAA,0.396
4,GCCCGGAA,0.402
5,AAAGGCAT,-0.125
6,AGTGAAAA,0.0463
7,AGCGATAA,0.284
8,AAGGATGG,-0.188
9,CCTCTTTA,-0.303
10,GGCCGGAC,0.398
11,AACCGATA,0.421
12,ATCACCTG,-0.158
13,AGTCCGTG,0.299
14,CGGCCGTC,0.277
15,ATGCGGAG,0.222
16,ACCAGTGA,-0.18
17,ATTGTCCC,0.0458
18,CTTTCCGC,0.194
19,CACCACCC,0.106
20,AGAGATAC,-0.0992
21,CAAATCCG,0.344
22,ACGTCCGA,0.386
23,ATCAGTAG,-0.276
24,CCCGATTA,0.197
25,CCGGTCCG,0.42

row,Sequence,PBM E-score
1,AGGAGCTA,-0.192
2,ACGGAGAC,0.285
3,GCGAGCAC,-0.187
4,AATGCCTC,-0.116
5,CCACCTGC,-0.121
6,CTGTCCGA,0.317
7,CCGGAAAA,0.432
8,ACTAGGCG,-0.0773
9,TAACCCGA,0.355
10,GCCGAAAC,0.38
11,CGGGCAAA,0.249
12,ATAACTCA,-0.0521
13,AGGCGATA,0.119
14,ATGACCGC,0.197
15,GGCTCGGA,0.344
16,CGGACTTC,0.405
17,CATCGGCA,0.266
18,GCCACTAC,-0.042
19,ATCGGCAG,0.315
20,CCTCGGAA,0.314
21,CGGGCTTC,0.307
22,CTGGCGGA,-0.0445
23,CGGCGTTA,0.476
24,GTATCGGA,0.415
25,ATTCCGGG,0.374

row,Sequence,PBM E-score
1,ATCGGCGC,0.343
2,CCAAATGA,0.00146
3,ATACCCGG,0.38
4,ACGGTATC,0.113
5,ACCGATAA,0.443
6,CGGCGGAA,0.396
7,AGCCGGAA,0.371
8,TAACTTAA,0.0501
9,CGGCCAAG,0.195
10,CCATCCGG,0.254
11,CATCGCCG,0.293
12,GACATCCA,-0.175
13,CGTTTGAA,-0.061
14,CGGATCCA,0.318
15,GCATAGGA,-0.136
16,CTCCGGTA,0.439
17,CCCGATAG,0.414
18,TAAGAATA,-0.141
19,CGTATCGC,0.208
20,ATCCGGAC,0.439
21,AGGAGGTA,-0.044
22,GCGATACC,0.192
23,CCCGACCC,0.167
24,ACTAGTTC,-0.0373
25,ATACTCCG,0.407

row,Sequence,PBM E-score
1,AGCGGACG,0.297
2,ACACCCGA,0.305
3,AATTGGAC,0.0155
4,AGCCGGTG,0.326
5,ATCGCCGG,0.445
6,GGGTGATA,0.167
7,GTGCGGAA,0.159
8,GATCGGGA,0.136
9,ATCCTCAC,-0.103
10,AGATCCCG,0.283
11,GCCTTTTA,-0.0799
12,AGTTATGG,-0.0493
13,AGCCCCCG,0.185
14,CCGAAAGC,0.369
15,CACCGAAC,0.194
16,CCCTCCAC,-0.233
17,GGCACGCC,-0.0738
18,AAAGGAGC,-0.141
19,ACTCCTGG,-0.171
20,AAAAGCCT,-0.221
21,GCTTTCCA,-0.11
22,ACGAACAT,0.0579
23,CGTTTTAG,-0.114
24,AAAGCCCT,-0.0264
25,TATCAGCA,0.0209

row,Sequence,PBM E-score
1,CTAGAGAA,-0.207
2,CCCACCGA,0.0319
3,CAGGCCGG,0.166
4,ACCTCCGG,0.454
5,ATCACGGA,0.352
6,ACCGGGCG,0.385
7,AGGCTCAT,-0.159
8,CTAAATCC,0.386
9,CTAACTCA,-0.177
10,GGAATTAA,0.419
11,GACTCCGC,0.174
12,CGTCTGAC,-0.045
13,ATACCGTC,0.0985
14,AACGGAGT,0.373
15,GCGGAGTA,0.25
16,GGCGCCGA,0.313
17,CCCGGCAA,0.401
18,CGAAAGAG,0.0191
19,CCGGACCG,0.431
20,AGCAGGAT,-0.0378
21,ATATCCGA,0.463
22,TCCGAGGA,0.384
23,GAATCGAA,-0.142
24,CCTCCTCA,-0.13
25,GATAGTGC,-0.0408

row,Sequence,PBM E-score
1,CCACTGGG,-0.145
2,ACGGGTAT,0.0846
3,ATGATCCC,0.0807
4,CCGATAAC,0.447
5,GCGTCTAA,-0.0983
6,ACATCCTG,-0.0661
7,ATCTGGCG,0.0049
8,GCGGGCCC,0.216
9,TCCGCCCA,0.209
10,AAGGCCGG,0.408
11,AACGGTAA,0.186
12,ACGGACAT,0.421
13,CAGATATC,0.199
14,ACGCCGCC,0.256
15,AGTGCTAA,0.0956
16,GTTCGATA,0.0968
17,GTCAGCAA,-0.157
18,CTCAGGAA,-0.108
19,CGAGATAA,0.164
20,CCGCCCGA,0.37
21,GCGGTCGA,0.163
22,GAACTGCC,-0.0156
23,CGGAAACA,0.384
24,CAGATTAG,-0.167
25,GAGAGATA,0.0119

row,Sequence,PBM E-score
1,ATTATCGA,-0.0673
2,CATTTAGG,-0.112
3,AACGACCC,0.00262
4,TGGAGCAA,-0.195
5,ACCAGTTA,-0.225
6,ATACCCTA,-0.203
7,AGCTCCGG,0.43
8,CTACCCGA,0.161
9,GGCCGATA,0.457
10,CACACCGG,0.288
11,ATCCGAAA,0.389
12,GTCGGACA,0.347
13,ATGAGTTA,-0.207
14,CGGATCTA,0.404
15,ATCGGGTA,0.283
16,ATCGGAGA,0.415
17,AAGAAACA,0.00593
18,ACTCGGCG,0.259
19,CGGCGGAG,0.387
20,ACATGTAG,-0.081
21,AGTCCGAC,0.36
22,ATTCCAAG,-0.177
23,AAACCACG,-0.0117
24,CGAGTTAC,-0.0647
25,AGGTGCTC,-0.269
